Results published in PubChem BioAssay (NCATS).
Records with an inconclusive call do not appear. The source made the active and inactive calls. Unless noted, calls follow the shape of the dose curve; as a rule, active = well fitted curve in either direction with a large enough effect (not every such curve was filed as active); inconclusive = small, poorly fitted or top-dose-only effect, or another doubt; inactive = flat fitted curve, though single readings scatter.

Assays:
[1] = target: Lysosomal acid glucosylceramidase (Homo sapiens) (UniProt P04062); experiment: Glucocerebrosidase-p2 (AID 348; in the data active = potency below about 10 µM; also: potency is read from the fitted curve at half-maximal effect); settings: purified GBA, blue fluorogenic substrate, 40 min
Chain of Lysosomal acid glucosylceramidase (Homo sapiens) (P04062 whole entry, looked up): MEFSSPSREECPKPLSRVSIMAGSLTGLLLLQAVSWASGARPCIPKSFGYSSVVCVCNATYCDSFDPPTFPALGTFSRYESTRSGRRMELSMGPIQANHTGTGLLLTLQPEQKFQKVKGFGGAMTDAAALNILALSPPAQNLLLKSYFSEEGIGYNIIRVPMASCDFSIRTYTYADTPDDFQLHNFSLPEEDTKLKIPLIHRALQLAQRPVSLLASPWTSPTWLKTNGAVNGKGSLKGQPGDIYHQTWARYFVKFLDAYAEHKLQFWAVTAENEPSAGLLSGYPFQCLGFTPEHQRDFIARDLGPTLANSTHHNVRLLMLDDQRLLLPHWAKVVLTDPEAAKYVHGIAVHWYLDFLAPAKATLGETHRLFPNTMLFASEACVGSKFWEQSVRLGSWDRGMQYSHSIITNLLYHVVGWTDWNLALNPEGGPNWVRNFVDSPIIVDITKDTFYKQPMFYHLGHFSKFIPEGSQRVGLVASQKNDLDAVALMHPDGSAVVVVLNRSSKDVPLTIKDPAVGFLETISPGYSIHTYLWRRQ
Method in brief: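 Normal human glucocerebrosidase (0.2 nM) with blue fluorogenic substrate (80 uM final) in citrate/phosphate pH 5.9 with 10mM sodium taurocholate, 0.01% tween-20; 40 min RT, NaOH/glycine stop; fluorescence Ex 365/Em 440; AC50 from a titration from 0.6 nM upwards.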

[2] = AP1 Signaling Pathway (AID 357); settings: ME-180 AP-1-bla reporter, EGF-induced, beta-lactamase ratio, 5 h; at 7.69 µM (top of the series) unless noted;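 also: ME-180 reporter cells stimulated with EGF at its EC50 level; % is scaled to controls: 0 for no effect and ±100 for the full control effect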
Method in brief: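 Cells are seeded overnight, exposed to compound titrations and an EC50 level of EGF for 5 hours at 37 °C, then loaded with CCF4 dye for 2.5 hours. Beta-lactamase activity under the AP-1 element is read as a blue/green ratio.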

[3] = target: Cytochrome P450 1A2 (Homo sapiens) (UniProt P05177); experiment: p450-cyp1a2 (AID 410; calls by dose curve; also: potency is read from the fitted curve at half-maximal effect;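 as to activity change, negative = inhibition: -100% = full effect of reference inhibitor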); settings: recombinant CYP1A2, luciferin-ME demethylation, luminescence; series mostly up to 57 µM
Chain of Cytochrome P450 1A2 (Homo sapiens) (P05177 whole entry, looked up): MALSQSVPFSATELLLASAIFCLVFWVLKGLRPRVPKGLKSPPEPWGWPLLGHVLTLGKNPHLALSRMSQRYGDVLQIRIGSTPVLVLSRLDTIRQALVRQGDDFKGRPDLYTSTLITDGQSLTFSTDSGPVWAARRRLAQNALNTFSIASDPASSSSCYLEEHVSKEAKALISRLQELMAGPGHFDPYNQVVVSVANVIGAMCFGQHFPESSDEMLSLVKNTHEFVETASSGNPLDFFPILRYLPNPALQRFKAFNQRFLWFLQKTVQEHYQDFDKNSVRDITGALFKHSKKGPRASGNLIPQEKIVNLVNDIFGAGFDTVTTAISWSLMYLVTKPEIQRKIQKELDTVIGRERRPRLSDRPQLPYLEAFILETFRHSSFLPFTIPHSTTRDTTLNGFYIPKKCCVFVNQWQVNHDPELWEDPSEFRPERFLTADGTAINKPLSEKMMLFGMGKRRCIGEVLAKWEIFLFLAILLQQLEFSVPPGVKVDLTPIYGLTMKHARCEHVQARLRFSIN
Method in brief: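 O-Demethylation of luciferin 6' methyl ether by human CYP1A2 is monitored as luciferase luminescence. Substrate sits at Km (100uM); enzyme is 20nM. Values are scaled to 57 uM furafylline as maximal inhibition.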

[4] = NFAT Signaling Pathway (AID 444); settings: Jurkat NFAT-bla M1, carbachol, beta-lactamase ratio, 5 h; at 7.69 µM (top of the series) unless noted;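 also: carbachol stimulus at about its EC50 of 1 µM final; % is scaled to controls: 0 for no effect and ±100 for the full control effect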
Method in brief: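 Jurkat cells carrying an NFAT-driven β-lactamase reporter and co-transfected muscarinic M1 receptor were treated with compound plus carbachol (1 uM final, an EC50 level) for 5 h at 37 °C. CCF4 loading followed for 1 h at RT; 460/530 nm ratio gave %activity.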

[5] = Stat Signaling Pathway (AID 446); settings: ME-180 SIE beta-lactamase reporter, IL-6 stimulated, 5 h; at 7.69 µM (top of the series) unless noted;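 also: ME-180 cervical cancer cells given 40 pM IL-6 alongside compound; SIE-controlled beta-lactamase reporter measured as 460/530 nm FRET emission ratio; % is scaled to controls: 0 for no effect and ±100 for the full control effect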
Method in brief: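 Overnight-plated ME-180 cells bearing a STAT Inducible Element beta-lactamase reporter; 5 h co-exposure to compound and 40 pM IL-6; values normalized to 300 pM IL-6 and 125 nM JAK inhibitor controls.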

[6] = target: Glucocorticoid receptor (Homo sapiens) (UniProt P04150); experiment: GR-EFC Redistribution (AID 451; calls by dose curve; also: potency is read from the fitted curve at half-maximal effect); settings: CHO-K1 GR-EFC translocation, beta-gal luminescence, 2 h
Chain of Glucocorticoid receptor (Homo sapiens) (P04150 whole entry, looked up, the tested form may be a part): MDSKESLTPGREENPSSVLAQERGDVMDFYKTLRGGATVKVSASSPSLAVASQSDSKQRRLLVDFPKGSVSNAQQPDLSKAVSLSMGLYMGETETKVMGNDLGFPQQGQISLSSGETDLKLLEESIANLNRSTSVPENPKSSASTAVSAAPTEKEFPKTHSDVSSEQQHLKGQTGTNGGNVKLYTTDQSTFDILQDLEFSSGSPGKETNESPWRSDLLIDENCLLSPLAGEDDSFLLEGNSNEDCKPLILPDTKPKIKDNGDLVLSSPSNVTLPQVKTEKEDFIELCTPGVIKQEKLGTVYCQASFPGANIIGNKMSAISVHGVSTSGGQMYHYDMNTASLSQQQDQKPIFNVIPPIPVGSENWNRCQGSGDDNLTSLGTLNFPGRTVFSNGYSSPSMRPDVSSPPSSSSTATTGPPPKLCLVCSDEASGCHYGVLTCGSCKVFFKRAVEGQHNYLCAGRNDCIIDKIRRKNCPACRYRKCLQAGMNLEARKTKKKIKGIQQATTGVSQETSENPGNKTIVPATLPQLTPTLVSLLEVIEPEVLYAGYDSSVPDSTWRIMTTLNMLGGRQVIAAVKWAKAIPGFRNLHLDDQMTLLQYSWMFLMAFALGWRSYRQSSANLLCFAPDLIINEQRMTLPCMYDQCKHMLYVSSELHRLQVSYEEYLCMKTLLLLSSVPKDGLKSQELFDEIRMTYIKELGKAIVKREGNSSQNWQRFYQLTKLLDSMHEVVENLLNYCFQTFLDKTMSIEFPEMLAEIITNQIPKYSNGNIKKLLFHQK
Method in brief: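 CHO-K1 cells stably expressing nuclear-localized β-gal enzyme acceptor and GR fused C-terminally to the enzyme donor fragment; ligand-driven nuclear translocation restores β-gal by complementation. Compounds titrated up to 46 uM final, 2 h at 37 °C; luminescence read.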

[7] = target: Mitogen-activated protein kinase 10 (Mus musculus) (UniProt Q61831); experiment: JNK3 AlphaScreen Assay (AID 530); settings: JNK3 lysate, c-Jun phosphorylation; series mostly up to 57.1 µM;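 also: kinase came from lysate of stimulated human HepG2 cells; signal reports phosphorylation of biotinylated GST-cJun 1-79 at Ser73 with 10 µM ATP; % is scaled to controls: 0 for no effect and ±100 for the full control effect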
Method in brief: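 Phosphorylation of biotinylated GST-cJun(1-79) at Ser73 is measured by AlphaScreen proximity luminescence. Enzyme is JNK3 in HepG2 lysates activated with interleukin-1beta and tumor necrosis factor alpha; ATP is 10 uM final.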

[8] = target: 3',5'-cyclic-AMP phosphodiesterase 4B (Homo sapiens) (UniProt Q07343); experiment: qHTS Assay for Inhibitors of PDE-IV (AID 607; active = well fitted activation curve with a large enough effect in the main read-out, with a control signal flat, not every such curve was filed as active; also: % of control where 0% means no effect); settings: HEK293 ACTOne CNG channel cells, membrane potential fluorescence; series mostly up to 22.9 µM
Chain of 3',5'-cyclic-AMP phosphodiesterase 4B (Homo sapiens) (Q07343 whole entry, looked up): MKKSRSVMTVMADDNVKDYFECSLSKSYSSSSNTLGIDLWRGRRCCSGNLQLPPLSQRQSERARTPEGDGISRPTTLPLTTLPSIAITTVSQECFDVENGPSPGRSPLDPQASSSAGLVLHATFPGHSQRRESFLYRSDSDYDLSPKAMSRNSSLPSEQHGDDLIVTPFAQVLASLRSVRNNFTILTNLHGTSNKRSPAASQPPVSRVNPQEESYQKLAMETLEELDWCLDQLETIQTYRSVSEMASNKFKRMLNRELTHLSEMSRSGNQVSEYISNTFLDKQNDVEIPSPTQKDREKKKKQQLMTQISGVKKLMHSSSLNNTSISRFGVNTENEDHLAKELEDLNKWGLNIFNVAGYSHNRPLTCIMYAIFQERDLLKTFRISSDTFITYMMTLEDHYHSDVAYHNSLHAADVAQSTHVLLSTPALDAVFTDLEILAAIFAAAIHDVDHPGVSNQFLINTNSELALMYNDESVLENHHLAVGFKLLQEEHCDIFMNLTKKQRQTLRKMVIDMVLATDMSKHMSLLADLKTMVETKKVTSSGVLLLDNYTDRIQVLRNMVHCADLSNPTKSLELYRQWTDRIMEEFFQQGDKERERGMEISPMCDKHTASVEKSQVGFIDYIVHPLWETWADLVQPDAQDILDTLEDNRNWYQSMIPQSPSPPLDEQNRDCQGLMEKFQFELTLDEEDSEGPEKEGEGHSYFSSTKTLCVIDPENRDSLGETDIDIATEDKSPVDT
Method in brief: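 Live HEK293 cells with a modified cyclic nucleotide-gated (CNG) channel report intracellular cAMP via membrane-potential dye fluorescence (ex 535/em 590 nm). Endogenous PDE-IV was targeted. Compounds were tested at up to 22.9 uM final; RO 20-1724 100 uM served as control.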

[9] = target: Cytochrome P450 3A4 (Homo sapiens) (UniProt P08684); experiment: qHTS Assay for Activators of Cytochrome P450 3A4 (AID 885; active = well fitted curve in the direction sought with a large enough effect; an effect the other way counts as inactive or inconclusive; also: nearly all actives have a fitted effect of over 65% in size; also: potency is read from the fitted curve at half-maximal effect); settings: recombinant CYP3A4, Luciferin-PPXE luminescence, 60 min; series mostly up to 57.1 µM
Chain of Cytochrome P450 3A4 (Homo sapiens) (P08684 whole entry, looked up): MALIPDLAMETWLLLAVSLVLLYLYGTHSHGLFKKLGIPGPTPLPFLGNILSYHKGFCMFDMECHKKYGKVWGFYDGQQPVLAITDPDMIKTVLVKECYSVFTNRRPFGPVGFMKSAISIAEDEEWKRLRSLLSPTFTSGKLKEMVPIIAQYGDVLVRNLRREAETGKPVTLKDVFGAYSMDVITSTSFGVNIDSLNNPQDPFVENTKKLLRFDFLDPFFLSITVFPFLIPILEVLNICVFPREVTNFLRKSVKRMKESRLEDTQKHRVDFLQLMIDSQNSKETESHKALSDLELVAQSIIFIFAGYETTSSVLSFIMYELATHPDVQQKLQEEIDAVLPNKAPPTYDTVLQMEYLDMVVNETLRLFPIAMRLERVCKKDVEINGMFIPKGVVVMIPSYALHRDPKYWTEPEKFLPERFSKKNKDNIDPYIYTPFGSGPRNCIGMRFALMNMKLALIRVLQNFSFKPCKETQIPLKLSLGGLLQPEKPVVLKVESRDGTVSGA
Method in brief: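 Using 20nM recombinant human CYP3A4 in potassium phosphate (200mM), substrate Luciferin-PPXE at 25uM, luminescent luciferin detection followed a 60-min RT NADPH reaction; data scaled to 57 uM ketoconazole.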

[10] = Primary qHTS for small molecule stabilizers of the endoplasmic reticulum resident proteome: Secreted ER Calcium Modulated Protein (SERCaMP) assay (AID 1508630; active = well fitted curve in the direction sought with a large enough effect; an effect the other way counts as inactive or inconclusive; also: % is scaled to controls: 0 for no effect and ±100 for the full control effect); settings: SH-SY5Y GLuc-SERCaMP (Gaussia luciferase released on ER calcium loss) secretion, thapsigargin, luminescence; series mostly up to 38.4 µM
Method in brief: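 The SH-SY5Y reporter protocol was run at 3 concentrations up to 38.3 uM (primary) or 11 concentrations (follow-up): 16 h compound, 100 nM thapsigargin for 4 h, then extracellular luciferase luminescence.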

[11] = target: Glucocorticoid receptor (Homo sapiens) (UniProt P04150); experiment: GR-GFP Redistribution (AID 450;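 active = compounds whose dose series gives a full or clear partial fitted curve of increased nuclear translocation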; also: potency is read from the fitted curve at half-maximal effect); settings: U2OS GR-GFP nuclear translocation, laser cytometry, 2 h
[12] = target: Cytochrome P450 3A4 (Homo sapiens) (UniProt P08684); experiment: qHTS Assay for Inhibitors and Substrates of Cytochrome P450 3A4 (AID 884; active = well fitted curve in the direction sought with a large enough effect; an effect the other way counts as inactive or inconclusive; also: nearly all actives have a fitted effect of over 50% in size; also: potency is read from the fitted curve at half-maximal effect); settings: recombinant CYP3A4, Luciferin-PPXE luminescence; series mostly up to 57.1 µM
Method in brief: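 Luminescent readout of luciferin produced by CYP3A4 (20 nM) dealkylation of Luciferin-PPXE, 25 uM (its KM). NADPH-driven reaction ran 60 min at RT after 10 min compound preincubation; data scaled to 57 uM ketoconazole as 100% inhibition.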

[13] = qHTS Assay for Identification of Small Molecule Agonists for Hypoxia Response Element Signaling Pathway (AID 914; active = well fitted activation curve with a large enough effect in the signal ratio, with a control signal flat, not every such curve was filed as active; the % refers to the signal ratio; also: potency is read from the fitted curve at half-maximal effect; as to activation: % of control where 0% means no effect); settings: ME-180 (cervical carcinoma) HRE-bla reporter, beta-lactamase ratio, CoCl2, 17 h; activation: hits give high values
Method in brief: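 Cells were plated overnight, pin-dosed with compound in a titration series, co-stimulated with EC50 CoCl2 and incubated 17 hours at 37 degrees Celsius. CCF4 substrate was then loaded, and AC50 values came from the 460nm/530nm ratio.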

[14] = target: Cytochrome P450 2D6 (Homo sapiens) (UniProt P10635); experiment: qHTS Assay for Inhibitors and Substrates of Cytochrome P450 2D6 (AID 891; active = well fitted curve in the direction sought with a large enough effect; an effect the other way counts as inactive or inconclusive; also: potency is read from the fitted curve at half-maximal effect; nearly all actives have a fitted effect of over 60% in size); settings: recombinant CYP2D6, luciferin-ME EGE luminescence; series mostly up to 57.1 µM
Chain of Cytochrome P450 2D6 (Homo sapiens) (P10635 whole entry, looked up): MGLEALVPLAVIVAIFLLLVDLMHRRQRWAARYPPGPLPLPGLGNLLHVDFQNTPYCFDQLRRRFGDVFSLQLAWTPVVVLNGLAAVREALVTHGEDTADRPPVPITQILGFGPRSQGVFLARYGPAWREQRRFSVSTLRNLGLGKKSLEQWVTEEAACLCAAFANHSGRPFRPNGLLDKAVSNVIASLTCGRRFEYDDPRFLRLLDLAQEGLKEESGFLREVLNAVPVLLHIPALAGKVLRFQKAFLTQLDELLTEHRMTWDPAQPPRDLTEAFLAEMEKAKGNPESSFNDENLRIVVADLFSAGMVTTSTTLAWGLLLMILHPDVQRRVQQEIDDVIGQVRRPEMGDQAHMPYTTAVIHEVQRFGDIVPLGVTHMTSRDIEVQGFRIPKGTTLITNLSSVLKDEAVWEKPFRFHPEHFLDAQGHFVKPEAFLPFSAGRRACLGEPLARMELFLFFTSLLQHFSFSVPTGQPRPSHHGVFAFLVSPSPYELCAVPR
Method in brief: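 Luminescent read-out of luciferin formed by 5 nM human CYP2D6 demethylating 30 uM Luciferin-ME EGE (Km level) over 60 min at room temperature after NADPH regeneration addition. Data normalized to full inhibition by 1.43 uM quinidine.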

[15] = target: Cytochrome P450 2C9 (Homo sapiens) (UniProt P11712); experiment: qHTS Assay for Inhibitors and Substrates of Cytochrome P450 2C9 (AID 883; active = well fitted curve in the direction sought with a large enough effect; an effect the other way counts as inactive or inconclusive; also: potency is read from the fitted curve at half-maximal effect; nearly all actives have a fitted effect of over 60% in size); settings: recombinant CYP2C9, luciferin-H luminescence, 60 min; series mostly up to 57.1 µM
Chain of Cytochrome P450 2C9 (Homo sapiens) (P11712 whole entry, looked up): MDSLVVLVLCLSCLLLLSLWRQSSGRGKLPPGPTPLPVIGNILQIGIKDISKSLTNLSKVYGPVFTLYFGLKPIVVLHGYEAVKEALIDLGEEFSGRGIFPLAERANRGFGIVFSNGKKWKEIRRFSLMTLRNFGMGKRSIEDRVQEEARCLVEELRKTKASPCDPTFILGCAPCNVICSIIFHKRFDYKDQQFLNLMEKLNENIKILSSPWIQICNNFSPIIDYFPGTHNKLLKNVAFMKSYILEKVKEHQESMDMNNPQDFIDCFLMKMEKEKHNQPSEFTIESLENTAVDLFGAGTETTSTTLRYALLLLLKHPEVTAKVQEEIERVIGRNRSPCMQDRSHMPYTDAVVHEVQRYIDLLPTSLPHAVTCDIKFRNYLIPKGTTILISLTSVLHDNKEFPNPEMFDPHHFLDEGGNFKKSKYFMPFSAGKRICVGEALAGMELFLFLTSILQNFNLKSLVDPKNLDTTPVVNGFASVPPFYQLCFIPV
Method in brief: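 Human CYP2C9 (10nM) hydroxylated Luciferin-H (100uM, at its KM) to luciferin in 25mM KPO4. Compound was preincubated 10 min at 37C, then NADPH regeneration started a 60 min reaction at 37C. Luminescence was read after detection reagent, normalized to 57uM sulphaphenazole.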

COc1ccc(NC(=O)N2CCC3(CC2)CCN(C(=O)c2ccncc2)CC3)cc1
active: Potency [3] 25.1 µM
inactive: Potency [1] > 11.4 µM | activity change, negative = inhibition [2] -0.635% | activity change, negative = inhibition [4] 3.85% | activity, negative = inhibition [5] 4.58% | Potency [6] > 46 µM | Potency [7] | Potency [8] | Potency [9] | outcome [10]

COc1cccc(Cn2c(=O)c(-c3cccc(C#N)c3)nc3cnc(Nc4ccccc4)nc32)c1
inactive: Potency [1] > 11.4 µM | activity change, negative = inhibition [2] -3.95% | Potency [3] | activity change, negative = inhibition [4] -12.1% | activity, negative = inhibition [5] -14.2% | Potency [6] > 46 µM | Potency [7] | Potency [8] | Potency [9] | outcome [10]

COCC(=O)N1CCC2(CCCN(c3cccc(-c4ccccc4)c3)C2)CC1
inactive: Potency [1] > 11.4 µM | activity change, negative = inhibition [2] -22.8% | activity change, negative = inhibition [4] 17% | activity, negative = inhibition [5] -10.6% | Potency [6] > 46 µM | Potency [7] | Potency [9] | outcome [10]
active: Potency [3] 15.8 µM

COCCn1c(=O)c(-c2cn(C)c3ccccc23)nc2cnc(Oc3ccccc3)nc21
inactive: Potency [1] > 11.4 µM | activity change, negative = inhibition [2] 26.2% | activity change, negative = inhibition [4] 19.4% | Potency [11] > 9.22 µM | Potency [6] > 46 µM | Potency [8] | Potency [9] | outcome [10]
active: Potency [3] 10 µM | Potency [12] 3.16 µM | Potency [13] 3.16 µM

COc1ccc(NC(=O)N2CC3(CCN(C(=O)c4ccncc4)CC3)C2)cc1
inactive: Potency [1] > 11.4 µM | activity change, negative = inhibition [2] 0.578% | Potency [3] | activity change, negative = inhibition [4] 10.9% | activity, negative = inhibition [5] 6.73% | Potency [6] > 46 µM | Potency [7] | Potency [8] | Potency [9] | outcome [10]

COc1ccc(NC(=O)N2CCCC3(CCN(C(=O)c4ccco4)CC3)C2)cc1
inactive: Potency [1] > 11.4 µM | activity change, negative = inhibition [2] -17.6% | Potency [3] | activity change, negative = inhibition [4] 7.9% | activity, negative = inhibition [5] -11.8% | Potency [6] > 46 µM | Potency [7] | Potency [8] | Potency [9] | outcome [10]

COc1ccc(NC(=O)N2CCCC3(CCN(C(=O)c4ccc(OC)cc4)CC3)C2)cc1
inactive: Potency [1] > 11.4 µM | activity change, negative = inhibition [2] -11.4% | Potency [3] | activity change, negative = inhibition [4] 0.394% | activity, negative = inhibition [5] -3.96% | Potency [6] > 46 µM | Potency [7] | Potency [8] | Potency [9] | outcome [10]

O=C(c1cnccn1)N1CCC2(CC1)CN(c1ccccc1)C2
inactive: Potency [1] > 11.4 µM | activity change, negative = inhibition [2] -9.4% | Potency [3] | activity change, negative = inhibition [4] 14% | activity, negative = inhibition [5] -6.18% | Potency [6] > 46 µM | Potency [8] | outcome [10]

CS(=O)(=O)N1CCC[C@@]2(CCN(C(=O)Nc3cccc(C#N)c3)C2)C1
inactive: Potency [1] > 11.4 µM | activity change, negative = inhibition [2] -2.32% | Potency [3] | activity change, negative = inhibition [4] 9.12% | activity, negative = inhibition [5] 1.86% | Potency [6] > 46 µM | Potency [7] | Potency [8] | Potency [9] | outcome [10]

CS(=O)(=O)N1CCC2(CC1)CN(c1ncccn1)C2
inactive: Potency [1] > 11.4 µM | activity change, negative = inhibition [2] -16% | Potency [3] | activity change, negative = inhibition [4] -5.62% | activity, negative = inhibition [5] 6.56% | Potency [6] > 46 µM | Potency [7] | Potency [8] | Potency [9] | outcome [10]

N#Cc1cccc(NC(=O)N2CCCC3(CCN(C(=O)c4cnccn4)CC3)C2)c1
inactive: Potency [1] > 11.4 µM | activity change, negative = inhibition [2] -1.03% | activity change, negative = inhibition [4] -9.23% | activity, negative = inhibition [5] 0.635% | Potency [6] > 46 µM | Potency [7] | Potency [9] | activation [13] 0.071% | outcome [10]
active: Potency [3] 20 µM

Cc1nc2cncnc2n(-c2ccccc2)c1=O
active: Potency [3] 10 µM
inactive: Potency [1] > 11.4 µM | activity change, negative = inhibition [2] -11.8% | activity change, negative = inhibition [4] -0.117% | activity, negative = inhibition [5] -12.5% | Potency [6] > 46 µM | Potency [7] | Potency [8] | Potency [9] | outcome [10]

Cc1noc(C)c1C(=O)N1CCC[C@@]2(CCN(Cc3nccs3)C2)C1
inactive: Potency [1] > 11.4 µM | activity change, negative = inhibition [2] -0.7% | Potency [3] | activity, negative = inhibition [5] -7.79% | Potency [6] > 46 µM | Potency [7] | Potency [8] | Potency [9] | outcome [10]

O=C(Oc1ccccc1)N1CCC2(CCCN(c3ccc(-c4ccccc4)cc3)C2)CC1
inactive: Potency [1] > 11.4 µM | activity change, negative = inhibition [2] 27% | Potency [3] | activity, negative = inhibition [5] 6.94% | Potency [6] > 46 µM | Potency [7] | Potency [8] | Potency [9] | outcome [10]

CC(=O)N1CCC2(CC1)CCN(C(c1ccccc1)c1ccccc1)CC2
inactive: Potency [1] > 11.4 µM | activity change, negative = inhibition [2] -6.19% | Potency [3] | activity, negative = inhibition [5] -5.71% | Potency [6] > 46 µM | Potency [7] | Potency [8] | Potency [12] | outcome [10]
active: Potency [9] 25.1 µM | Potency [14] 7.94 µM

O=C(c1cccc(F)c1)N1CCC2(CCCN(Cc3ccncc3)C2)CC1
active: Potency [3] 15.8 µM | Potency [15] 631 nM | Potency [14] 7.94 µM
inactive: Potency [1] > 11.4 µM | activity change, negative = inhibition [2] -4.41% | activity, negative = inhibition [5] -4.85% | Potency [6] > 46 µM | Potency [7] | Potency [8] | Potency [9] | outcome [10]
